TGFb SMAD3 inh: blocks TGF-b signaling | HepG2 CAGA-GFP TGF-b/SMAD3 reporter, GFP fluorescence, 18 h; TGF-beta stimulated, 500 pg/mL final | Potency, µM (titrated, usually from 46.1 µM), hits mostly inhibitors | actives 1.2% (n = 410,000) | AID 588855; note: nearly all actives have a fitted effect of over 65% in size
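HEPG2 CAGA-GFP cells (1000/well, DMEM with 1% FBS) were pre-incubated 2 h at 37 degrees C, given compound by pin tool, then stimulated with TGF-beta at 500 pg/mL final for 18 h before per-cell GFP fluorescence imaging.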
Gal4-VP16 FLuc: inhibits Gal4-VP16 luciferase reporter, ROR gamma counter-screen; Drosophila S2 Gal4-VP16 UAS-luciferase, luminescence, 20 h; Potency, µM (doses to about 53.6 µM), hits mostly inhibitors; actives 3.5% (n = 310,000);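 note: Gal4-VP16 expression switched on by copper sulfate through the metallothionein promoter; nearly all actives have a fitted effect of over 50% in size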
RORgamma inh: blocks mouse ROR gamma transcriptional activity; P51450; Drosophila S2 Gal4-RORgamma UAS-luciferase reporter, 20 h; Potency, µM (doses to about 53.6 µM), actives largely listed as inhibitors; actives 5.4% (n = 310,000); note: nearly all actives have a fitted effect of over 60% in size
Target sequence (P51450 whole entry, looked up, the tested form may be a part): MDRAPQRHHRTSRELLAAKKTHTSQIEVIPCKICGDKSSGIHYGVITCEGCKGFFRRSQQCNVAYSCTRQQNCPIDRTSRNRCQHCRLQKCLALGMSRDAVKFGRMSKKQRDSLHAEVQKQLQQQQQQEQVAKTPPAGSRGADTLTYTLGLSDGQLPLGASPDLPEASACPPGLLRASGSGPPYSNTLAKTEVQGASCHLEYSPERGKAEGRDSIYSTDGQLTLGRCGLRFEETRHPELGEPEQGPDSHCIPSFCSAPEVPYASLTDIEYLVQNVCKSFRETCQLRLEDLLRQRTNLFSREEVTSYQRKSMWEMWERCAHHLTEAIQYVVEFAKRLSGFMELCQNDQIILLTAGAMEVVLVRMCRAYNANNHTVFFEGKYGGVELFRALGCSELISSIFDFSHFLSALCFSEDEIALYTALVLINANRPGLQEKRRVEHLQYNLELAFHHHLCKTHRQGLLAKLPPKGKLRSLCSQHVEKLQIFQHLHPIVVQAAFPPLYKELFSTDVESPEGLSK
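Drosophila Schneider cells stably carrying a metallothionein-driven Gal4 DBD–ROR gamma fusion and a UAS-Photinus luciferase reporter were exposed to compound for 1 hr, then induced with copper sulfate (700 uM final) for 20 hr at ambient temperature before luminescence reading.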
S2 tox: reduces viability in counter-screen for ATXN expression inhibitors; S2 cells (HEK-293 line with an ATXN2-luciferase reporter) viability, CellTiter-Fluor protease fluorescence, 24 h; Potency, µM (doses to about 56.7 µM), actives largely listed as cytotoxic; actives 0.49% (n = 400,000); AID 651635; note: nearly all actives have a fitted effect of over 40% in size
HepG2 tox: kills HepG2 cells in TGF-b inhibitor counter-screen. HepG2 CAGA-GFP viability, ATP luminescence, 18 h. Potency, µM (top dose mostly 46.1 µM), most hits filed as cytotoxic. actives 0.76% (n = 410,000). AID 588856
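HepG2 CAGA-GFP cells (1000/well, DMEM with 1% FBS) received compound, then TGF-beta at 500 pg/mL final, and were incubated 18 hours at 37 degrees C. Viability was read by CellTiter-Glo luminescence. Media-only wells were set as complete cell-killing and DMSO as no toxicity.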
ATXN2 expr inh: ATXN2 expression inhibition; HEK-293 ATXN2-luciferase reporter, luminescence, 24 h; Potency, µM (highest dose often 57 µM), actives largely listed as inhibitors; actives 0.72% (n = 360,000); note: nearly all actives have a fitted effect of over 55% in size
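ATXN2-luciferase reporter cells (luciferase flanked by upstream and downstream ATXN2 gene portions) were treated 24 h at 37 °C with compounds at up to 57 uM. SteadyGlo luminescence gave expression; GF-AFC fluorescence gave viability.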
A number is an active result; i = inactive; ? = inconclusive; nt = no result given; ! = not confirmed by another sample; [ ] = another dose, or the depositor's remark. Compounds with a hit are over-represented: about 6.3% of the library has one in this group of screens. Calls come from the whole dose curve; as a rule, active = well fitted curve in the direction sought with a large enough effect; inconclusive = small, poorly fitted or top-dose-only effect, or another doubt; inactive = no such curve, though single readings can be large; an effect the other way counts as inactive or inconclusive.

SMILES	TGFb SMAD3 inh	Gal4-VP16 FLuc	RORgamma inh	S2 tox	HepG2 tox	ATXN2 expr inh
Cc1ccc(C(=O)Nc2cccc(-c3nc(CNC(=O)C4CCCCC4)c(C)o3)c2)s1	nt	nt	nt	i	nt	nt
COCc1c(C(=O)OC/C(O)=C(\C#N)c2nc3ccccc3[nH]2)oc2ccccc12	i	i	?	?	i	i
CCOC(=O)C(=O)c1csc(NC=O)n1	nt	nt	nt	i	nt	i
Cc1cc(NC(=O)CCCN2C(=O)/C(=C\c3cccs3)SC2=S)no1	i	13µM	i	i	i	i
Cc1ccc(NC(=O)c2ncn(CCCNCCCc3ccccc3)n2)cc1C	?	nt	nt	?	i	?
CCCCNc1c(-c2ccc(OC)c(SC3CCCCC3)c2)nc2cnccn12	?	nt	nt	nt	11µM	?
O=C1CSC(=S)N1/N=C/c1c(F)cccc1F	i	i	i	i	i	i
Cc1nnc(NC(=O)C2CCN(C(=O)c3ccsc3)CC2)s1	i	nt	nt	nt	i	nt
O=C1CS/C(=N/N=C2CCCC2)N1	i	?	7.9µM	i	i	i
CCNc1nc(NCc2ccc(F)cc2)c2cnn(C)c2n1	i	nt	nt	i	i	i
CCOC(=O)/C(O)=C/c1ncc(C(F)(F)F)cc1Cl	i	10µM	8.9µM	i	i	i
C/C(=N\Nc1cc(N2CCOCC2)nc(C)n1)c1ccc(F)cc1	?	i	i	i	i	?
CCC(C)c1ccccc1NC(=S)NC(=O)c1ccco1 (configuration not stated)	i	3.16µM	3.55µM	i	i	i
CN(C)CCCNc1cc(N2CCN(C)CC2)ncn1	i	nt	nt	nt	i	nt
Cc1nc2cc(C(=O)OCC(=O)NC(C)C(C)C)ccc2n1-c1ccccc1 (configuration not stated)	i	28µM	i	i	i	i
CCc1ccccc1NC(=S)NCC1CCN(c2ccc(OC)cc2)C1 (configuration not stated)	?	10µM	2.5µM	i	i	nt
CC(C)CC(=O)NC(=S)Nc1nc(-c2ccccc2)cs1	i	5.6µM	6.3µM	i	i	i
Cc1ccc(NC(=O)c2sc3ncnc(N(C)C4CCCCC4)c3c2C)cc1	i	nt	nt	?	i	i
Cc1nc(Nc2ccncc2)c2oc3ccccc3c2n1	i	i	i	?	i	?
NC(N)=N/N=C/c1cc([N+](=O)[O-])ccc1O	i	i	i	?	i	i
COc1ccc(C(CC(=O)N2CCCC(C)C2)c2c(O)cc(OC)cc2OC)cc1 (configuration not stated)	i	i	2µM	i	i	i
O=[N+]([O-])c1ccc(S(=O)Cc2ccccc2)c([N+](=O)[O-])c1 (configuration not stated)	7.9µM	nt	nt	21µM	i	?
CN(C)c1ccc(/C=N/n2c(C3CCCCC3)n[nH]c2=S)cc1	i	6.3µM	2.5µM	i	i	i
COc1ccc(Cn2c(NCC(C)C)nc3c2c(=O)n(C)c(=O)n3C)cc1	i	nt	nt	i	i	i
CC(=O)NNC(=S)NCCc1ccccc1	i	i	11µM	i	i	i
SMILES	TGFb SMAD3 inh	Gal4-VP16 FLuc	RORgamma inh	S2 tox	HepG2 tox	ATXN2 expr inh
Clc1cc(Br)ccc1OCCCNCc1ccccc1	11.2µM	i	i	i	12.6µM	i
COc1ccccc1C1CN(Cc2cccc3nccnc23)Cc2ccccc2O1 (configuration not stated)	nt	nt	nt	i	nt	nt
O=C1C=C(N2CCOCC2)c2cccc3cccc1c23	i	nt	nt	?	i	nt
COc1cccc(C(=O)N/N=C/C(Br)=C/c2ccccc2)c1	?	?	?	?	i	i
Cc1nc2n(c(=O)c1CCN1CCC(C(=O)c3ccc(F)cc3)CC1)CCS2	nt	nt	nt	i	nt	?
CCc1nnc(NC(=O)c2nc(Cl)ccc2Cl)s1	i	i	?	i	i	i
CCc1ccc(NC(=O)CC2C(=O)N(c3ccc(F)cc3)C(=O)N2Cc2ccc(F)cc2)cc1 (configuration not stated)	i	nt	nt	nt	i	nt
CC(C)(C)c1ccc(C(=O)CC(Sc2ccc(Cl)cc2)C(=O)O)cc1 (configuration not stated)	?	6.3µM	1.6µM	nt	16µM	?
COc1ccc(CCNC(=O)Cc2ccc(NS(=O)(=O)c3ccc(F)cc3)cc2)cc1OC	i	nt	nt	i	i	i
CC(C)N1CCc2c(sc(NC(=O)c3ccc([N+](=O)[O-])o3)c2C(N)=O)C1	nt	?	7.1µM	nt	nt	nt
COc1ccc(-c2cc(C(F)(F)F)nc(SCC(=O)N(C)Cc3ccccc3)n2)cc1	?	nt	nt	?	i	i
COc1ccc(N2CCN(C(=O)c3sc4ncn(CC(=O)N5CCCCC5C)c(=O)c4c3C)CC2)cc1 (configuration not stated)	i	22µM	i	i	i	i
O=C(Nc1ccc(N2CCCC2)c(Cl)c1)c1ccccc1[N+](=O)[O-]	i	i	i	i	i	i
CCn1c(=O)c2cc(C(=O)NCc3cc(OC)ccc3OC)sc2c2ccccc21	2.5µM	nt	nt	i	i	i
OCCn1cc(-c2ccc3c(c2)CCC3=NO)c(-c2ccncc2)n1	nt	nt	nt	nt	nt	i
N#CCCN(Cc1ccccc1)C(C(=O)NC1CCCCC1)C1CC1 (configuration not stated)	i	nt	nt	i	i	i
c1csc(C2CCCN2c2nc3nonc3nc2NC2CC2)n1 (configuration not stated)	i	10µM	5µM	i	i	i
NC(=O)c1ccccc1N/C=C/C(=O)c1cccs1	?	i	?	i	i	i
Cc1sc2c(c1C)c(=O)n(-c1ccc(Cl)cc1)c(=O)n2Cc1cc(=O)n2cc(Br)ccc2n1	i	nt	nt	i	i	i
COc1ccc(OCC(=O)N2CCN(c3cccc(Cl)c3)CC2)cc1	i	i	i	i	i	i
O=C(NC(=S)Nc1cccc(Cl)c1N1CCCCC1)c1cccs1	?	?	0.71µM	i	i	i
CC(C)(C)c1cc(C=O)cc(C(C)(C)C)c1O	nt	nt	nt	i	nt	i
Cc1ccccc1Nc1ncnc2c1cnn2-c1ccccc1	i	15.8µM	?	i	i	i
Nc1nc(Sc2ccc([N+](=O)[O-])cc2[N+](=O)[O-])n[nH]1	i	i	i	?	i	i
CCOC(=O)c1ccc(N2C(=O)c3n[nH]c(-c4ccco4)c3C2c2ccc(O)c(OC)c2)cc1 (configuration not stated)	10µM	nt	nt	?	i	?
SMILES	TGFb SMAD3 inh	Gal4-VP16 FLuc	RORgamma inh	S2 tox	HepG2 tox	ATXN2 expr inh
COc1cc(C[C@H]2C(=O)OC[C@@H]2Cc2ccc(OC)c(OC)c2)ccc1O	nt	1.12µM	6.31µM	nt	nt	nt
COC(=O)c1ccc(CNCC(=O)Nc2ccc(C(=O)OC)cc2)cc1	i	i	i	i	i	i
O[C@@H]1COC2[C@@H](O)CO[C@@H]21 (some centres not stated)	nt	i	i	nt	nt	nt
O=C(c1n[nH]c2c1CCCC2)N1CCC(n2c(C3CCCO3)nc3ccccc32)CC1 (configuration not stated)	nt	nt	nt	i	nt	nt
CC(C)CC(=O)NC(=S)Nc1nc(-c2ccc(Cl)cc2)cs1	i	?	8.9µM	nt	i	nt
Cc1nnsc1C(=O)NNS(=O)(=O)c1cc(C(F)(F)F)cc(C(F)(F)F)c1	i	i	11.2µM	i	i	i
CCOC(=O)C1CCCN(S(=O)(=O)c2ccc(S(=O)(=O)N(CC)CC)cc2)C1 (configuration not stated)	i	4.5µM	6.3µM	i	i	nt

Assay outcomes deposited in PubChem BioAssay by National Center for Advancing Translational Sciences (NCATS).
